For some assays here: Potency and affinity values are given separately.

Holding throughout (design): scale not given: direction of the effect not stated beside the values
Assay [1] has as its target Protein translocase subunit SecA (Escherichia coli (strain K12)) (UniProt P10408). The experiment in a line: Assay to Identify E. coli SecA ATPase Inhibitors. It is filed as functional. The following applies: 30 µM.
Assay [2] deals with T1, Ubiquitin-activating enzyme e1, putative (Leishmania donovani (strain BPK282A1)) (UniProt E9BSI1).
T1 sequence (whole entry): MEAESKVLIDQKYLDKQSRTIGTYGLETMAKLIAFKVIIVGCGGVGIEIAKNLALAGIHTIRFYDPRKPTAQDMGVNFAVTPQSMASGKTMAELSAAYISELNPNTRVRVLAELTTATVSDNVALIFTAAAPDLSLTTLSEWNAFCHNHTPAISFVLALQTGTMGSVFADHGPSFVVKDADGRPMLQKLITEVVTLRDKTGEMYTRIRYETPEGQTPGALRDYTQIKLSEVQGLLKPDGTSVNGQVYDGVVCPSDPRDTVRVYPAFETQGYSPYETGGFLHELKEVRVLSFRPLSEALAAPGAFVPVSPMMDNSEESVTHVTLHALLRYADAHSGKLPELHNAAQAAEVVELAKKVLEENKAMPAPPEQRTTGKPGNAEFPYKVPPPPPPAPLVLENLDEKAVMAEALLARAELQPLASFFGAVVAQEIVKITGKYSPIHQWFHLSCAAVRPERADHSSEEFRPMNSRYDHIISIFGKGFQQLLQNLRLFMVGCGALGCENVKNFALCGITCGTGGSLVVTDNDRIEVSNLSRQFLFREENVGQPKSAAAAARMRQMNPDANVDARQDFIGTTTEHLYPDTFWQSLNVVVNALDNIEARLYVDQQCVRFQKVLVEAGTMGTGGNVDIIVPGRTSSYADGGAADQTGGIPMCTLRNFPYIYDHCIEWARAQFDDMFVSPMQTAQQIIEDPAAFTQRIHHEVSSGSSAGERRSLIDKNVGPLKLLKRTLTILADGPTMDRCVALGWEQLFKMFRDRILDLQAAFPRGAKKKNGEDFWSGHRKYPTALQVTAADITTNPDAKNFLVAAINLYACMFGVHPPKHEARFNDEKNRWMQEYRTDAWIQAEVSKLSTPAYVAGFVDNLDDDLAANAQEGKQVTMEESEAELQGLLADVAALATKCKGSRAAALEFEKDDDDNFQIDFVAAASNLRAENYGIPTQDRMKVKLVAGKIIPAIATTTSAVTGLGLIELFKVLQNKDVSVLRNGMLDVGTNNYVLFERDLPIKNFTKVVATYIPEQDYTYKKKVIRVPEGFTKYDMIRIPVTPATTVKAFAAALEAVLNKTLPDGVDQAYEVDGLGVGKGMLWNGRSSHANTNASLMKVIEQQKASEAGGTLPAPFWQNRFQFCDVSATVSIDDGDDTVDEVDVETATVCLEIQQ
The experiment in a line: Leishmania donovani Ubiquitin Activating Enzyme (LdE1). It is filed as functional. As to conditions: 30 µM.

In assay [3] the target is Sialic acid-binding Ig-like lectin 9 (Homo sapiens) (UniProt Q9Y336). The experiment in a line: Hs-Siglec9 ALPHAscreen SOP 20170721. As to conditions: 10 µM. A general note: Bead proximity is the source of the signal in Alpha formats.
The next assay relates to Trypanosoma cruzi. The experiment in a line: Trypanosoma cruzi phosphomannomutase and mannose-1-phosphate guanylyltransferase assay. Type of assay: functional. As to conditions: 10 µM.
For assay [4], the target named is T2, Arginase-2, mitochondrial (Homo sapiens) (UniProt P78540).
T2 sequence (whole entry): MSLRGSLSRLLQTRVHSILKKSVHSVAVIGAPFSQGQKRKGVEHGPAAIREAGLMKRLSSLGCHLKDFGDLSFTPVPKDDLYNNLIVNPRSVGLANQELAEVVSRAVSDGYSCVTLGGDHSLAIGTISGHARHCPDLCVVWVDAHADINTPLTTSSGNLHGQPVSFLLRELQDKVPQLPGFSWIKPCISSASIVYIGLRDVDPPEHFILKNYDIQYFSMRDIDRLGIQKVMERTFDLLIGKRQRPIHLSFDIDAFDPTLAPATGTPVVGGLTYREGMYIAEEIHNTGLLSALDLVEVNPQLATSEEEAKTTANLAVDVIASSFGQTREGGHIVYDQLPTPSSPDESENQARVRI
The experiment in a line: in vitro enzyme assay to detect the production of urea directly proportional to the activity of Arginase II. Note: in the data most compounds retested in dose-response had high values. It is filed as functional. As to conditions: 33.3 µM.

The target in assay [5] is T3, Proteasome subunit beta (Trypanosoma cruzi) (UniProt O96673).
T3 sequence (whole entry): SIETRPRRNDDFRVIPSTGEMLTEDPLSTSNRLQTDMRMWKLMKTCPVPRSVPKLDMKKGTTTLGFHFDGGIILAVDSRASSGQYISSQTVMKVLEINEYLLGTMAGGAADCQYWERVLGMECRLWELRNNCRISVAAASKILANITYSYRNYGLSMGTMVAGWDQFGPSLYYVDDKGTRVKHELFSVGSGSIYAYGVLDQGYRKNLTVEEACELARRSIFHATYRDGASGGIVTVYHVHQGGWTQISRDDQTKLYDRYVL
The experiment in a line: Trypanosoma cruzi proteasome chymotrypsin-like activity (TcProtChymo) assay. Note: in the data most compounds retested in dose-response had high values. Type of assay: functional. As to conditions: 9.37 µM.

The species entered for another assay is Homo sapiens. The experiment in a line: To identify inhibition of the IFN signalling (Jak-Stat) pathway via expression of an eGFP reporter gene under the control of an IFN-stimulated response element (ISRE) containing MxA promoter. As to conditions: 30 µM. It is filed as functional. On the technique in general: A reporter such as luciferase makes a cellular process visible.

Assay [6] addresses T4, Tyrosyl-tRNA synthetase, putative (Trypanosoma cruzi (strain CL Brener)) (UniProt Q4DSP6).
T4 sequence (whole entry): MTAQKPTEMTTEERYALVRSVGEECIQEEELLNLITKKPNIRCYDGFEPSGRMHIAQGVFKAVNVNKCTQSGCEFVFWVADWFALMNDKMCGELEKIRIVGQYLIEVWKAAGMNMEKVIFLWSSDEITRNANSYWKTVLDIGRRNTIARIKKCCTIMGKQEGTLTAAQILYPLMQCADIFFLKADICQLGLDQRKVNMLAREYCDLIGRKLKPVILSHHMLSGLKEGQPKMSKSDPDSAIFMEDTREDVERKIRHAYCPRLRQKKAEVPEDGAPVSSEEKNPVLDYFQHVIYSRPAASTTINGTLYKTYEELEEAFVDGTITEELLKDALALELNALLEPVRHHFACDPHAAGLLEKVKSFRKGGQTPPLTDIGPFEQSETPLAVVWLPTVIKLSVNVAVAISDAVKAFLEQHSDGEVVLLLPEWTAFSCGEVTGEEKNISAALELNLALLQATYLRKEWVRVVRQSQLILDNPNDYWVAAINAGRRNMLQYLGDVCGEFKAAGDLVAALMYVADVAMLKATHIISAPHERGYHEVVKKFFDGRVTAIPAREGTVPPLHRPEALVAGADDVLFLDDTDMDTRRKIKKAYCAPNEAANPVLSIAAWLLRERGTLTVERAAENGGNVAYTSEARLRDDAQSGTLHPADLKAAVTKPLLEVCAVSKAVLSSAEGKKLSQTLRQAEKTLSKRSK
The experiment in a line: Trypanosoma cruzi tyrosyl tRNA synthetase (TcYRS) _High Tyrosine SOP. Note: in the data most compounds retested in dose-response had high values. The following applies: 30 µM. Type of assay: functional.

Assay [7] addresses T4, Tyrosyl-tRNA synthetase, putative (Trypanosoma cruzi (strain CL Brener)). The experiment in a line: Trypanosoma cruzi tyrosyl tRNA synthetase (TcYRS) SOP. It is filed as functional. As to conditions: 30 µM.
In assay [8] the target is Chromo domain-containing protein 1 (Saccharomyces cerevisiae (strain ATCC 204508 / S288c) (Baker's yeast)) (UniProt P32657). The experiment in a line: ScCHD-1 Enzyme Inhibition Assay. Note: in the data most compounds retested in dose-response had high values. As to conditions: 30 µM. Type of assay: functional.
Chain of Chromo domain-containing protein 1 (Saccharomyces cerevisiae (strain ATCC 204508 / S288c) (Baker's yeast)) (P32657 whole entry, the tested form may be a part): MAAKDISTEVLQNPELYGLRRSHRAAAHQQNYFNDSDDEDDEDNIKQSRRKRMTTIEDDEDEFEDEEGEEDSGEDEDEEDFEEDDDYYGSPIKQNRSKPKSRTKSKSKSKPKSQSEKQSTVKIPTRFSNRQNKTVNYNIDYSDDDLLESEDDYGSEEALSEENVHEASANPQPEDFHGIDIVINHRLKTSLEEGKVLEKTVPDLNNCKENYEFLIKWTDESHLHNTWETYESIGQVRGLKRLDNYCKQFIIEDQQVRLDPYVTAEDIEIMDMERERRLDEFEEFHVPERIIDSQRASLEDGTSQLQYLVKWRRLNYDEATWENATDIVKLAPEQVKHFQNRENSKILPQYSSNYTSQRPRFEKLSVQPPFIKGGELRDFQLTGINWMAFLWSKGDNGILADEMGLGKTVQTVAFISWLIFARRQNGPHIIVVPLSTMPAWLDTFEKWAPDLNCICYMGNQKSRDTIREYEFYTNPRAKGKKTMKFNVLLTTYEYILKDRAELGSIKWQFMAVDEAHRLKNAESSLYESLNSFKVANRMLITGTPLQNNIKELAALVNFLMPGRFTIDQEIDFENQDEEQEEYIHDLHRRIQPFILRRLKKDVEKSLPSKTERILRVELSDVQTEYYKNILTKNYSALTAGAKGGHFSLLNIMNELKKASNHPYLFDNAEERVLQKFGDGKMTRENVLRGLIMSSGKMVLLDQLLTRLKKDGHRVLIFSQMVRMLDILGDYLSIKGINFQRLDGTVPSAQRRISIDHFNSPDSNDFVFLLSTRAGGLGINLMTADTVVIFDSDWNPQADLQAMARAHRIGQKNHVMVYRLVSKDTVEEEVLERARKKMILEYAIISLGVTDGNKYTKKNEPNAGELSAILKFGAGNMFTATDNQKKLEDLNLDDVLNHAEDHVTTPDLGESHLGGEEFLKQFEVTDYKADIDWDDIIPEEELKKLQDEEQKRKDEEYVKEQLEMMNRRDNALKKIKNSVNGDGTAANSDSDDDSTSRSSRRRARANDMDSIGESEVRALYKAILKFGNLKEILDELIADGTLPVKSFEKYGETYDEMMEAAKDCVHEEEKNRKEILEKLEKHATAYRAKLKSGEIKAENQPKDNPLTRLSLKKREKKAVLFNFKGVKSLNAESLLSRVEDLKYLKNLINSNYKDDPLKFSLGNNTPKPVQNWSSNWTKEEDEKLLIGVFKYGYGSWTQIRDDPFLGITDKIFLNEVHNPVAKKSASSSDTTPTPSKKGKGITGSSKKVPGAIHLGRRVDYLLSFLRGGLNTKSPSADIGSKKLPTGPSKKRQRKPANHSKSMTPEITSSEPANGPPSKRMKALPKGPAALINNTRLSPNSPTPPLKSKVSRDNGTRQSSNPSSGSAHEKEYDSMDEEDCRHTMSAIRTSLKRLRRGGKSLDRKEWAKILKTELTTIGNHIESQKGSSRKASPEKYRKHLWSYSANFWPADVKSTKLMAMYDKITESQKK

Chain of Protein translocase subunit SecA (Escherichia coli (strain K12)) (P10408 whole entry): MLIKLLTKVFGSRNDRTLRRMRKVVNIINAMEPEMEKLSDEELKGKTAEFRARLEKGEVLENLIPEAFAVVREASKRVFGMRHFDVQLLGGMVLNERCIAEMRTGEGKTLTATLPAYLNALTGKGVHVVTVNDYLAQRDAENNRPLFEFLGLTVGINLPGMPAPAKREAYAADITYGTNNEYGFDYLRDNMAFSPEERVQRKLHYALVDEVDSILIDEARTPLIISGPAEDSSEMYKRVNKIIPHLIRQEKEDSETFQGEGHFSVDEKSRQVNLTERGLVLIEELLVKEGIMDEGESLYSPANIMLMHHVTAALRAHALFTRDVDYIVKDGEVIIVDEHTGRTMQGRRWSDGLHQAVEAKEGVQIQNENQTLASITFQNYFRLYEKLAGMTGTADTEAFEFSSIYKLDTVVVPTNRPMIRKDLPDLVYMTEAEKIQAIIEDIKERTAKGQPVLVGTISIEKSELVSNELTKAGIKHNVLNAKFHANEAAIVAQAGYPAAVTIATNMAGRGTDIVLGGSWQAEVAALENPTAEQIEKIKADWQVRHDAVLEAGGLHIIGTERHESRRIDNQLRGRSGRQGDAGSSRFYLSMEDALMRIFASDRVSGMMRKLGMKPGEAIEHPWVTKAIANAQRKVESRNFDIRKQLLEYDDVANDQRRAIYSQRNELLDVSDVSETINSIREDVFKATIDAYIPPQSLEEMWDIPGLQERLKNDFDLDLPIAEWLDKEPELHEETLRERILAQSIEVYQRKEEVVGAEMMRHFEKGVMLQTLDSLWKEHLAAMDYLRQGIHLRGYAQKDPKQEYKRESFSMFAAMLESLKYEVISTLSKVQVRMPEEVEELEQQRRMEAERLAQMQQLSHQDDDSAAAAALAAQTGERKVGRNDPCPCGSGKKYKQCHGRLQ
Chain of Sialic acid-binding Ig-like lectin 9 (Homo sapiens) (Q9Y336 whole entry): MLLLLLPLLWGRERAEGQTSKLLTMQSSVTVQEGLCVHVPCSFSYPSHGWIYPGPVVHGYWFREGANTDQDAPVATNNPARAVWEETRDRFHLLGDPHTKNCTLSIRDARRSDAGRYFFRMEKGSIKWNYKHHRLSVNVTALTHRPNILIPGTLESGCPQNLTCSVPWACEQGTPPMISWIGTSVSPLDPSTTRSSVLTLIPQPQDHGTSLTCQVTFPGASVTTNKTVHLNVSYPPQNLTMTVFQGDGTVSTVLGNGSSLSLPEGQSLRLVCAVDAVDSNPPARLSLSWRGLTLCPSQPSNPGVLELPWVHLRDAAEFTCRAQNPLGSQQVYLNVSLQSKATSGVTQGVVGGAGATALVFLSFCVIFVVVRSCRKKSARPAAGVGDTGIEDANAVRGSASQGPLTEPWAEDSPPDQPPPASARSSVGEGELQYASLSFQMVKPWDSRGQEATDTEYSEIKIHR

For the compound `COCCN1CCN(Cc2cccc(C(=O)N(C)C)c2)CC1C` (stereo not given), the Percent Effect is -1.22% in assay [1]; 18.7% in [2]; -4.75% in assay [3]; -1.61% in the assay on Trypanosoma cruzi; 2.66% in assay [4]; 7.72% in [5]. For the same compound, the Percent Effect was 6.69% in the assay listed under Homo sapiens, 3.68% in assay [6], 7.69% in assay [7] and -8.7% in [8].

Take `Cc1ccc(C(=O)N2CCN(CCC(C)(C)C)CC2)c(=O)[nH]1`: the Percent Effect is -4.94% in [1]; 5.13% in assay [2]; 4.25% in assay [3]; -0.845% with Trypanosoma cruzi; -0.82% in [4]; -1.79% in assay [5]. Moreover, the Percent Effect was 12% in the assay filed under Homo sapiens, 3.35% in [6], 1.21% in assay [7] and 1.43% in assay [8].

As for `COCCc1noc(CN2CCCC2Cn2cc(C)cn2)n1` (stereo not given), the Percent Effect in assay [1] is -1.35%; in [2], 8%; in assay [3], 1.3%; in the assay with Trypanosoma cruzi, 3.21%; in assay [4] it was -7.98%; in [5] it was 3.31%. In addition, the Percent Effect in the assay filed under Homo sapiens was -1.19%; in assay [6], 0.526%; in [7], 7.69%; in [8], -7.63%.

Consider `Cc1n[nH]c(C)c1C1COCCN1C(=O)c1cc(Cl)c[nH]1` (stereo not given), for which the Percent Effect is -1.38% in assay [1]; 2.56% in [2]; 3.4% in assay [3]; -3.47% with Trypanosoma cruzi; 9.02% in [4]; -1.96% in [5]. The Percent Effect was 15% in the assay listed under Homo sapiens, -2.39% in assay [6], 1.21% in assay [7] and 2.03% in assay [8].

In the case of `Cc1cnc(C(=O)N2CCCCC2c2[nH]ncc2S(C)(=O)=O)cn1` (stereo not given), the Percent Effect in assay [1] was -1.18%; in [2], 4%; in [3] it was 4.14%; in the assay with Trypanosoma cruzi, -0.986%; in assay [4] it was -1.77%; in assay [5], 4.93%. Also, the Percent Effect is -6.39% in the assay listed under Homo sapiens, 6.35% in assay [6], 12.5% in [7] and -18.4% in [8].

`O=C(NCCn1nc2ccccn2c1=O)c1cccc2[nH]ncc12`: the Percent Effect in [1] was -1.51%; in assay [2] it was 20.5%; in assay [3] it was -7.98%; with Trypanosoma cruzi, 6.29%; in assay [4], -3.69%; in [5] it was 21.9%. Also, the Percent Effect in the assay listed under Homo sapiens is 13.6%; in assay [6], 4.31%; in assay [7], 22.9%; in assay [8], -8.5%.

For the compound `COc1ccc(C[C@H]2CN(C(=O)CN(C)C)CC[C@H]2OC)cc1`, the Percent Effect is -1.58% in [1]; 14.3% in assay [2]; 1.4% in assay [3]; 0.563% in the assay with Trypanosoma cruzi; 0% in [4]; -4.21% in [5]. The Percent Effect is 5.12% in the assay filed under Homo sapiens, -8.7% in [6], 10% in assay [7] and -0.592% in assay [8].

`CN(C)c1ccccc1C(=O)N1C[C@@H](CN2CCOCC2)[C@@H](CO)C1`: the Percent Effect in [1] is -7.18%; in [2], 5.41%; in assay [3], 5.57%; with Trypanosoma cruzi it was 6.69%; in [4] it was -0.35%; in assay [5] it was 18.3%. The Percent Effect was 22.3% in the assay filed under Homo sapiens, 7.98% in [6], 19.5% in [7] and -2.44% in assay [8].

For `CC(C)c1nn(C)c(N2CCOCC2)c1CNCCS(C)(=O)=O`, the Percent Effect in assay [1] is -1.81%; in assay [2], 0%; in assay [3], 0.36%; in the assay with Trypanosoma cruzi, 1.22%; in assay [4], 4.92%; in assay [5] it was -0.427%. The Percent Effect was -17% in the assay filed under Homo sapiens, 0.478% in assay [6], 1.21% in [7] and 1.65% in [8].

As to `CCn1ccnc1CNCC1CCCN1c1cc(NC)ncn1` (stereo not given), the Percent Effect in [1] was -2.03%; in assay [2] it was 0%; in [3], 1.76%; in the assay with Trypanosoma cruzi, -5.62%; in [4], 2.66%; in assay [5], 4.5%. Moreover, the Percent Effect in the assay filed under Homo sapiens was 12.1%; in assay [6], 4.74%; in assay [7], 5.13%; in assay [8], -7.63%.

As to `CC(=O)c1sc(Nc2ccc(Cl)cn2)nc1C`, the Percent Effect in assay [1] was -2.68%; in [2], 24.7%; in assay [3], 1.41%; in the assay on Trypanosoma cruzi, 1.13%; in [4], 0.913%; in [5] it was 12.6%. In addition, the Percent Effect in the assay filed under Homo sapiens was 24.7%; in assay [6], 2.9%; in assay [7], -37.5%; in assay [8], -10.7%.

As to `Cc1cnn(C2CCCN(C(=O)Cc3ccc(-n4cccn4)cc3)C2)c1` (stereo not given), the Percent Effect in assay [1] is -6.71%; in assay [2], -2.67%; in assay [3], 3.46%; with Trypanosoma cruzi, 3.81%; in assay [4], 2.66%; in [5], 1.27%. In addition, the Percent Effect in the assay listed under Homo sapiens was 6.09%; in [6], -1.58%; in assay [7] it was 5.13%; in assay [8] it was -7.75%.

As to `COC[C@@H]1CC[C@H]2[C@H](CCN2S(=O)(=O)c2ccc(OC)cc2)O1`, the Percent Effect in assay [1] was -2.3%; in assay [2] it was -1.3%; in assay [3] it was 2.46%; in the assay on Trypanosoma cruzi, -0.876%; in assay [4], -1.62%; in assay [5] it was 6.09%. For the same compound, the Percent Effect is -19.4% in the assay listed under Homo sapiens, -1.58% in assay [6], 5.13% in [7] and 1.57% in [8].

As to `Cc1cccnc1C(=O)N1CCCCC1c1[nH]ncc1S(C)(=O)=O` (stereo not given), the Percent Effect was -3.04% in [1]; 6.67% in assay [2]; 0.367% in [3]; -1.97% with Trypanosoma cruzi; 6.64% in assay [4]; 4.76% in assay [5]. Moreover, the Percent Effect was 0.716% in the assay listed under Homo sapiens, 7.41% in assay [6], 7.5% in assay [7] and -19.6% in assay [8].

The record behind these values is ChEMBL document CHEMBL3988442, “University of Dundee, Small-Polar-MMV Screening Library” (2021).
